Experimental findings from PubChem BioAssay AID2685 (National Center for Advancing Translational Sciences (NCATS), 2010) are described below.

Among all 320,000 compounds or so, about 2,100 (0.66%) were called active. Inconclusive results (about 53%) are left out. Calls come from the whole dose curve; as a rule, active = well fitted inhibition curve with a large enough effect in the signal ratio, with a control signal flat (not every such curve was filed as active); inconclusive = small, poorly fitted or top-dose-only effect, or effect the other way, or a change in a side signal; inactive = flat fitted curve, though single readings scatter; the % refers to the signal ratio. The list comes from a sample in which actives are over-represented; it also holds similar structures and randomly drawn compounds.
Potency is the fitted concentration of half-maximal effect.

This test can be described thus: qHTS Assay for Lipid Storage Modulators in Drosophila S3 Cells.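 For cell number change: cells counted by Cell Tracker Red CMTPX staining in the red channel.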 For lipid storage change, negative = inhibition: % is set by controls: 0 for no effect and ±100 for the full control effect. The settings on record: BODIPY lipid droplet fluorescence, 18-24 h, cells fed with added oleic acid; cell number change: measured here: cell count max response; series mostly up to 46.1 µM; lipid storage change, negative = inhibition: at the top concentration. The method in brief:
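Drosophila S3 cells loaded with oleic acid (400 uM, as added) and compounds at several concentrations; lipid droplets imaged by 488-nm laser-scanning cytometry, 500–530 nm intensity and object ratio to cell channel. Percent activity normalized to 20 uM Triacsin C.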
In the case of `Cc1ccc(NC(=O)CNC(=O)c2ccc(Br)o2)nc1`, the “lipid storage change, negative = inhibition” value is -5.59% (inactive).

For `CCNC(=S)NS(=O)(=O)c1ccc(CC)cc1`, the “lipid storage change, negative = inhibition” value is 6.51% (inactive) and the cell number change was found to be -7.16%.

As for `COc1cc2c(cc1OC)CN(c1ccc3ccccc3n1)CC2`, the Potency is 14.6 µM (active) and the cell number change is -10.9%.

`O=C(Nc1ccc(S(=O)(=O)Nc2ncccn2)cc1)C1=COCCO1`: the “lipid storage change, negative = inhibition” value was 18% (inactive) and the cell number change is 6.63%.

On to `COc1cc2c(C(=O)N(C)c3ccc(F)cc3)cn(C)c(=O)c2cc1OC`, for which the “lipid storage change, negative = inhibition” value is 19.8% (inactive) and the cell number change was found to be -28.8%.

For `CCN1CCN(S(=O)(=O)c2ccc(Cl)c(C(=O)N(C)C(c3ccccc3)c3ccccc3)c2)CC1`, the “lipid storage change, negative = inhibition” value is 17.2% (inactive).

In the case of `CC(=O)c1cccc(N(CC(=O)NC2CCCCC2)C(=O)CNC(=O)c2cccs2)c1`, the outcome was inactive and the cell number change was 16.1%.

For `Cn1c(=O)c2c(nc(SCc3ccccn3)n2C)n(C)c1=O`, the “lipid storage change, negative = inhibition” value was 14.3% (inactive) and the cell number change came to -19.6%.

For `Cc1cc(-c2nn(C)c(=O)c3ccccc23)ccc1CNC(=O)NC1CCCCC1`, the “lipid storage change, negative = inhibition” value is 11.4% (inactive) and the cell number change came to 19.3%.

Take `Cc1ccc(CC(=O)N2CCN(c3ccc([N+](=O)[O-])cc3)CC2)cc1`: the Potency is 7.31 µM (active) and the cell number change was 10.2%.

`COc1cc(/C=C/C(=O)OCC(=O)c2c[nH]c3ccccc23)ccc1OC(F)F`: the “lipid storage change, negative = inhibition” value is -0.565% (inactive) and the cell number change turned out to be -14.2%.

Regarding `COc1ccc(C(=O)/C=C/Nc2ccc(S(=O)(=O)Nc3nc(C)cc(C)n3)cc2)c(OC)c1`, the call was inactive and the cell number change was 26.5%.

With `CCSc1nnc(NC(=O)CSc2nnc(-c3c[nH]c4ccccc34)n2CC)s1`, the call was inactive and the cell number change was 11.1%.

As to `Nn1c(SCC(=O)Nc2ccc3c(c2)OCO3)nnc1-c1cccc(Cl)c1`, the “lipid storage change, negative = inhibition” value was -0.669% (inactive) and the cell number change is 0.909%.

On to `O=C1CCCN1CCCNS(=O)(=O)c1ccc(Cl)c(C(=O)N2CCOCC2)c1`, for which the Potency is 23.1 µM (active) and the cell number change was -15.3%.

As for `COc1ccccc1CN1CCCC(C(=O)N2CCCCC2)C1` (stereo unspecified), the “lipid storage change, negative = inhibition” value was -23.1% (inactive) and the cell number change was found to be -12.4%.

Turning to `COc1cc(/C=C2\SC(=S)N(CCCCC(=O)O)C2=O)ccc1OS(=O)(=O)c1ccc(C)cc1`, the Potency was 20.6 µM (active) and the cell number change was -25.4%.

For the compound `Cc1cc(C)nc(NS(=O)(=O)c2ccc(NC(=O)CN3C(=O)S/C(=C\c4ccccc4)C3=O)cc2)n1`, the “lipid storage change, negative = inhibition” value was 20.9% (inactive) and the cell number change is 8.32%.

With `Cc1ccc(CSCc2ccc(C(=O)NCCCN3CCOCC3)o2)cc1`, the “lipid storage change, negative = inhibition” value is -1.21% (inactive).

Regarding `CCOc1ccccc1N=NC1C(=O)N(C(N)=S)N=C1C` (stereo unspecified), the “lipid storage change, negative = inhibition” value is -2.42% (inactive) and the cell number change is -0.35%.

`CC1CCc2nc(N)c(C#N)c(-c3cccn3C)c2C1` (stereo unspecified): the “lipid storage change, negative = inhibition” value was 12% (inactive).

As to `O=C1C=Cc2ccccc2/C1=C/c1[nH]c(=O)[nH]c1O`, the “lipid storage change, negative = inhibition” value was 5.67% (inactive) and the cell number change is 1.79%.

Take `COc1ccc(Cc2nc3ccc(C(=O)NCc4cc(C)no4)cc3o2)cc1OC`: the “lipid storage change, negative = inhibition” value is -19.9% (inactive) and the cell number change turned out to be -13.7%.

For `CCOC(=O)C1=C(C)N=c2s/c(=C\c3ccc(OCC(=O)O)cc3)c(=O)n2C1c1ccccc1` (stereo unspecified), the outcome was inactive.

As to `COc1ccc(C(C)=O)cc1COC(=O)CNC(=O)c1ccc(Cl)cc1`, the “lipid storage change, negative = inhibition” value was -8.38% (inactive) and the cell number change amounted to -0.097%.

On to `COc1cc(C(C[N+](=O)[O-])c2c(C)[nH]c3ccccc23)ccc1O` (stereo unspecified), for which the “lipid storage change, negative = inhibition” value was 6.04% (inactive) and the cell number change was 20.5%.

Take `COc1ccc(-c2nnc3ccc(SCC(=O)Nc4cc(C)on4)nn23)cc1`: the result was inactive and the cell number change is 8.27%.

Turning to `CC(=O)c1cccc(NC(=O)NC2CCCc3ccccc32)c1` (stereo unspecified), the “lipid storage change, negative = inhibition” value was -3.84% (inactive) and the cell number change is -3.38%.

On to `COc1ccc(NC(=O)N2CCCC(CCC(=O)N(C)CCc3ccccn3)C2)cc1` (stereo unspecified), for which the “lipid storage change, negative = inhibition” value was 3.61% (inactive) and the cell number change is -4.81%.

Take `COCCn1c(SCC(=O)Nc2ccc3c(c2)OCCO3)nnc1C(C)C`: the “lipid storage change, negative = inhibition” value was 14% (inactive) and the cell number change was 15.8%.

Take `O=C1NCC(COCc2ccco2)O1` (stereo unspecified): the Potency is 16.4 µM (active) and the cell number change is 0.961%.

In the case of `CCOc1ccc(S(=O)(=O)NC2CCCCCC2)cc1`, the “lipid storage change, negative = inhibition” value was 6.04% (inactive) and the cell number change was 1.37%.

Regarding `COc1ccc(NS(=O)(=O)c2ccc(N3CC(O)=C(c4ccccc4)C3=N)cc2)cc1`, the “lipid storage change, negative = inhibition” value was 12.1% (inactive) and the cell number change is 18.3%.

With `COc1ccc(-c2cc(C(=O)N3CCOCC3)no2)cc1OC`, the “lipid storage change, negative = inhibition” value was 10.4% (inactive) and the cell number change was -3.96%.

In the case of `CCn1c(SCC(=O)NC2CC2)nnc1C(C)Oc1ccccc1` (stereo unspecified), the “lipid storage change, negative = inhibition” value was 5.84% (inactive).

On to `CCC(CC)C(=O)NCCc1cc2ccc(C)c(C)c2[nH]c1=O`, for which the compound was classed as inactive.

Take `Cc1cc(C)cc(N(CCC(=O)Nc2nnc(C)s2)S(=O)(=O)c2ccc(Cl)cc2)c1`: the “lipid storage change, negative = inhibition” value was 13.3% (inactive) and the cell number change turned out to be -5.03%.

As to `c1ccc(N2CCN(c3ncccn3)CC2)cc1`, the “lipid storage change, negative = inhibition” value was -29.3% (inactive) and the cell number change was -7.61%.

In the case of `CN(C)N1C(=O)CC(C)(c2ccc([N+](=O)[O-])cc2)C1=O` (stereo unspecified), the “lipid storage change, negative = inhibition” value was -2.1% (inactive) and the cell number change is -4.15%.

For the compound `CCCNC(=O)CN(C)S(=O)(=O)c1ccc(F)cc1`, the “lipid storage change, negative = inhibition” value is -19.4% (inactive) and the cell number change is -1.04%.

Turning to `O=C(O)c1cccc(Nc2ncnc3ccccc23)c1`, the Potency was 25.9 µM (active) and the cell number change was -4.45%.

For the compound `CCS(=O)(=O)c1ncc(Cl)c(C(=O)Nc2ccc(S(=O)(=O)N3CCCC(C)C3)cc2)n1` (stereo unspecified), the Potency was 0.146 µM (active) and the cell number change is -27.2%.

Take `O=C(C1=C(O)C(=O)N(c2ncccn2)C1c1cccc(Cl)c1)c1ccco1` (stereo unspecified): the Potency was 6.51 µM (active) and the cell number change is 5.29%.

Consider `CC(=O)c1ccc(NC2OC(CO)C(O)C(O)C2O)cc1` (stereo unspecified), for which the Potency is 32.6 µM (active) and the cell number change is -9.97%.
